# Structures can show the parent of a compound that is named as a salt.
# System: primary human airway basal cells (HBEC, luciferase-transduced)
# Assay: proliferation (luciferase bioluminescence) Z score relative to plate mean; higher = more proliferation / more cells, active = 1.96 or more
# Conditions: donor: 1; 0.5 µM; library: ENZO Libraries; 4 days
# Procedure: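 Primary human bronchial epithelial (airway basal) cells from two donors, lentivirally transduced with pHIV-Luc-ZsGreen, were seeded at 2000 cells/well in 384-well plates in FAD medium with ENZO or Prestwick library compounds and cultured for 4 days. Luciferin was then added and bioluminescence was read as a measure of cell number. Relative light units were converted to Z scores against the plate, and the mean of triplicate wells is reported.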
row,Structure (SMILES),proliferation
1,Nc1nc2ncnc-2c[nH]1 [2-Aminopurine],-0.301 (inactive)
2,O=C(c1ccc(Cl)cc1Cl)n1nnc2ccccc21,-0.0821 (inactive)
3,COc1cc2nc(N3CCCN(C)CC3)nc(NC3CCN(Cc4ccccc4)CC3)c2cc1OC,-0.123 (inactive)
4,Cc1ccc(S(=O)(=O)N[C@@H](Cc2ccccc2)C(=O)CCl)cc1,-0.621 (inactive)
5,Cn1cnc2c(NCc3ccccc3)nc(NCCO)nc21 [Olomoucine],0.166 (inactive)
6,NCC1CCC(C(=O)N[C@@H](Cc2ccccc2)C(=O)Nc2ccc(CC(=O)O)cc2)CC1 (stereo not given in full),0.228 (inactive)
7,Oc1ccc(/C=C/c2cc(O)cc(O)c2)cc1 [Resveratrol],1.08 (inactive)
8,O=C(CCCN1C(=O)c2cccc3cccc(c23)C1=O)NO [Nullscript],0.202 (inactive)
9,CCC(C)[C@H](NS(=O)(=O)c1cccc2ccccc12)C(=O)N[C@H](C=O)Cc1c[nH]c2ccccc12 (stereo not given in full),-0.192 (inactive)
10,O=Nc1ccc(O)c2ncccc12,-0.683 (inactive)
11,Oc1ccc(-c2nc(-c3ccc(F)cc3)c(-c3ccncc3)[nH]2)cc1,0.995 (inactive)
12,CC[C@H](C)[C@H](N)C(=O)N1CCSC1 [P32/98 hemifumarate salt],-0.342 (inactive)
13,O=C1Nc2ccc(I)cc2/C1=C/c1cc(Br)c(O)c(Br)c1,-0.115 (inactive)
14,O=c1oc(Cl)c(Cl)c2ccccc12 [34-Dichloroisocoumarin],0.257 (inactive)
15,NC(N)=NCCC[C@H](NC(=O)[C@@H]1CCCN1C(=O)[C@H](N)Cc1ccccc1)C(=O)CCl,0.533 (inactive)
16,CCCC(CCC)C(=O)O [Valproic acid],-0.00583 (inactive)
17,CCOC(=O)C1=CN(Cc2ccccc2)C=C(C(=O)OCC)C1c1ccccc1,0.415 (inactive)
18,O=C(O)c1ccnc(C(=O)O)c1 [24-Pyridinedicarboxylic Acid],0.171 (inactive)
19,O=C1c2ccccc2C(=O)c2c(NCCc3ccc(O)cc3)ccc(NCCc3ccc(O)cc3)c21,0.275 (inactive)
20,COc1cc(/C=C(\C#N)C(N)=O)cc(CSc2nc3ccccc3s2)c1O,-0.428 (inactive)

# Same assay, conditions: donor: 1; 5 µM; library: ENZO Libraries; 4 days
row,Structure (SMILES),proliferation
1,Nc1nc2ncnc-2c[nH]1 [2-Aminopurine],-0.296 (inactive)
2,O=C(c1ccc(Cl)cc1Cl)n1nnc2ccccc21,0.316 (inactive)
3,COc1cc2nc(N3CCCN(C)CC3)nc(NC3CCN(Cc4ccccc4)CC3)c2cc1OC,-0.996 (inactive)
4,Cc1ccc(S(=O)(=O)N[C@@H](Cc2ccccc2)C(=O)CCl)cc1,-0.67 (inactive)
5,Cn1cnc2c(NCc3ccccc3)nc(NCCO)nc21 [Olomoucine],-0.244 (inactive)
6,NCC1CCC(C(=O)N[C@@H](Cc2ccccc2)C(=O)Nc2ccc(CC(=O)O)cc2)CC1 (stereo not given in full),0.079 (inactive)
7,Oc1ccc(/C=C/c2cc(O)cc(O)c2)cc1 [Resveratrol],3.39 (active)
8,O=C(CCCN1C(=O)c2cccc3cccc(c23)C1=O)NO [Nullscript],-0.00941 (inactive)
9,CCC(C)[C@H](NS(=O)(=O)c1cccc2ccccc12)C(=O)N[C@H](C=O)Cc1c[nH]c2ccccc12 (stereo not given in full),-0.56 (inactive)
10,O=Nc1ccc(O)c2ncccc12,-1.09 (inactive)
11,Oc1ccc(-c2nc(-c3ccc(F)cc3)c(-c3ccncc3)[nH]2)cc1,0.0853 (inactive)
12,CC[C@H](C)[C@H](N)C(=O)N1CCSC1 [P32/98 hemifumarate salt],-0.616 (inactive)
13,O=C1Nc2ccc(I)cc2/C1=C/c1cc(Br)c(O)c(Br)c1,-0.66 (inactive)
14,O=c1oc(Cl)c(Cl)c2ccccc12 [34-Dichloroisocoumarin],0.055 (inactive)
15,NC(N)=NCCC[C@H](NC(=O)[C@@H]1CCCN1C(=O)[C@H](N)Cc1ccccc1)C(=O)CCl,-0.142 (inactive)
16,CCCC(CCC)C(=O)O [Valproic acid],-0.171 (inactive)
17,CCOC(=O)C1=CN(Cc2ccccc2)C=C(C(=O)OCC)C1c1ccccc1,0.65 (inactive)
18,O=C(O)c1ccnc(C(=O)O)c1 [24-Pyridinedicarboxylic Acid],-0.194 (inactive)
19,O=C1c2ccccc2C(=O)c2c(NCCc3ccc(O)cc3)ccc(NCCc3ccc(O)cc3)c21,-0.000622 (inactive)
20,COc1cc(/C=C(\C#N)C(N)=O)cc(CSc2nc3ccccc3s2)c1O,-0.258 (inactive)

# Source: the supplement of paper PMC12045047
